Source: PubChem BioAssay
12-LOX inh: inhibitors of human 12S-lipoxygenase ALOX12; AID 1671190; 580,000 compounds, 1.1% hits; purified 12hLO, xylenol orange hydroperoxide absorbance; Potency, µM (series often up to 108 µM), hits mostly inhibitors; P18054
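Purified human 12hLO at 150 nM in 25 mM Hepes, 0.01% Triton X-100, pH 7.0, preincubated 15 min at room temperature with compound. Reaction started with 40 uM arachidonic acid, 30 min at room temperature. Hydroperoxide measured by Fe-xylenol orange, 573/405 nm absorbance ratio.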
PLK1 PBD block: PLK1 (human) polo-box domain binding inhibition | Plk1 PBD binding of FITC phosphopeptide, fluorescence polarization | Potency, µM, most hits filed as inhibitors | P53350 | 360,000 compounds, 2.8% hits; further: series mostly up to about 57 µM; nearly all actives have a fitted effect of over 65% in size
KAT2A inh: blocks human GCN5L2 histone acetyltransferase | GCN5L2 HAT assay, ThioGlo1 CoA-SH fluorescence | Potency, µM (doses to about 58.9 µM), actives largely listed as inhibitors | 390,000 compounds, 0.21% hits | AID 504327
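GCN5L2 (20 nM) in 50mM HEPES pH 7.5, 0.1mM EDTA, 0.01% Tween-20 preincubated 15 min with compounds at room temperature. Reaction started with H3(1-25) 75uM, acetyl-CoA 70uM, ThioGlo1 50uM; CoA-thiol fluorescence (Ex340/Em540) read at 0 and 20 min.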
VDR inh: blocks the human vitamin D receptor; Potency, µM, hits mostly inhibitors; VDR-SRC2-3 peptide fluorescence polarization, 2 h; 400,000 compounds, 0.93% hits; AID 504847; P11473
Target sequence (P11473 whole entry, looked up): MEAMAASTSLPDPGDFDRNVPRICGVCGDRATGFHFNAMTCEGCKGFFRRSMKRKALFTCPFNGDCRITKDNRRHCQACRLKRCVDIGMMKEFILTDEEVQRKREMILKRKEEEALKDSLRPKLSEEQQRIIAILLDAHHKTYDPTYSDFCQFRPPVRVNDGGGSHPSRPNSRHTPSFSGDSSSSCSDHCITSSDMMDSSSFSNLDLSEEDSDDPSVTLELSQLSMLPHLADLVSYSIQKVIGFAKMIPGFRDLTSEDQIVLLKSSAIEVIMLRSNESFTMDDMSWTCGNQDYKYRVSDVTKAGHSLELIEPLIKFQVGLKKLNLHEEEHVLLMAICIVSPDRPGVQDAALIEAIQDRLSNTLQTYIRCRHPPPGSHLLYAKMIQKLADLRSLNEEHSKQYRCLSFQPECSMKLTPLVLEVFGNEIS
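FP read-out; VDR + SRC2-3 coactivator peptide; 23 nl compound by pintool; 2 h RT incubation; reagents held at 4 deg C, protected from light.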
A number is an active result. Hits are enriched below; roughly 3% of the tested compounds scored in any of these assays. The call rests on the fitted dose curve; in most records, active means well fitted curve in the direction sought with a large enough effect; inconclusive means small, poorly fitted or top-dose-only effect, or another doubt; inactive means no such curve, though single readings can be large; an effect the other way counts as inactive or inconclusive.

`Cc1[nH]c2ccc(C(=O)N3CCN(c4ccccc4Cl)CC3)cc2c1C` gave 12-LOX inh inactive, PLK1 PBD block inactive, KAT2A inh inactive and VDR inh inactive.
`Cc1ccc(NC(=O)c2cc(N3C(=O)C=CC3=O)ccc2N2CCOCC2)cc1Cl` gave 12-LOX inh 12.6µM, PLK1 PBD block 4.74µM, KAT2A inh inconclusive and VDR inh 44.7µM.
Screening O=C1c2cccc3c([N+](=O)[O-])c(O)cc(c23)C(=O)N1Nc1ccccc1 returned 12-LOX inh inactive, PLK1 PBD block 27µM, KAT2A inh inactive and VDR inh inconclusive.
Screening COc1ccc(N2C(=O)S[C@@H]3CS(=O)(=O)C[C@@H]32)cc1 returned 12-LOX inh inactive, PLK1 PBD block inactive, KAT2A inh inactive and VDR inh inactive.
Screening CCOc1ccccc1OCCCC(=O)Nc1nc2ccccc2[nH]1 returned 12-LOX inh inconclusive, PLK1 PBD block inactive, KAT2A inh inactive and VDR inh inactive.
`Cc1cc(C)cc(OCC(=O)N/N=C/c2ccccn2)c1` gave 12-LOX inh inactive, PLK1 PBD block inactive, KAT2A inh inactive and VDR inh inactive.
Screening COc1cc(/C=C2/C(=N)N3C(=NC2=O)SN=C3S(C)(=O)=O)ccc1OS(=O)(=O)c1ccc(C)cc1 returned 12-LOX inh inconclusive, PLK1 PBD block 27µM, KAT2A inh inconclusive and VDR inh inconclusive.
O=S(=O)(NN1CCOCC1)c1ccc(Cl)s1 was read as 12-LOX inh inactive, PLK1 PBD block 21µM, KAT2A inh inactive and VDR inh inactive.
`Cc1nn(-c2ccccc2)c2nc(=O)n(-c3ccccc3)cc12` gave 12-LOX inh inactive, PLK1 PBD block 3µM, KAT2A inh inactive and VDR inh inconclusive.
CC1CCN(c2nc(SCCN(C)C)c(C#N)c3c2CCCC3)CC1 was read as 12-LOX inh inactive.
`CC(C)OCCCNc1nc2c(c(=O)n(C)c(=O)n2C)n1Cc1ccccc1Cl` gave 12-LOX inh inactive.
`CCCc1noc(-c2ccn3c(CNC(=O)Cc4ccccc4OC)nnc3c2)n1` gave 12-LOX inh 50µM.
`O=C(COC(=O)c1cc2ccccc2[nH]1)NCc1ccccc1` gave 12-LOX inh inactive.
Screening COc1ccc(C(=O)c2sc(Nc3ccccc3)c(C(N)=O)c2N)cc1 returned 12-LOX inh 15.8µM.
For Cc1cccc(CN2CCN(S(=O)(=O)c3c(C)noc3C)CC2)c1 the results were 12-LOX inh inactive.
For CCCn1c(O)c(C=Nc2ccccc2)sc1=S the results were 12-LOX inh inconclusive, PLK1 PBD block inactive, KAT2A inh inconclusive and VDR inh inactive.
C/C(=N\NC(=S)NCCc1ccccc1)c1ccc(Cl)cc1Cl was read as 12-LOX inh 45µM, PLK1 PBD block inactive, KAT2A inh inactive and VDR inh inactive.
For Cn1c(=O)c([N+](=O)[O-])c(-n2ccnc2)c2ccccc21 the results were 12-LOX inh inactive, PLK1 PBD block inactive, KAT2A inh inactive and VDR inh 20µM.
For COc1ccccc1-c1cc(N2CCN(c3ccccn3)CC2)c2onc(C)c2n1 the results were 12-LOX inh 89µM.
Screening COc1ccccc1-n1cnnc1SCC(=O)c1c[nH]c2ccccc12 returned 12-LOX inh inactive, PLK1 PBD block 27µM, KAT2A inh inactive and VDR inh inconclusive.
`O=C(CSc1ncc(-c2ccccc2)o1)Nc1cccc(F)c1` gave 12-LOX inh inactive.
Screening CN(C)CCN1C(=O)C(O)=C(C(=O)c2cc3ccccc3o2)C1c1ccc(N(C)C)cc1 (stereo not drawn) returned 12-LOX inh inactive, PLK1 PBD block inactive, KAT2A inh inactive and VDR inh inactive.
For O=C(COc1ccc(Cl)cc1)Nc1c(NC2CCCCC2)c2ccccc2oc1=O the results were 12-LOX inh inactive.
For CN(Cc1ccccc1NC(=O)c1ccccc1C(F)(F)F)C1CCCCC1 the results were 12-LOX inh inactive.
For CCCn1nc(C(=O)OCC(=O)N2CCCC2)c2ccccc2c1=O the results were 12-LOX inh inactive.
For O=C(NNc1ccc([N+](=O)[O-])cc1)c1ccccc1Cl the results were 12-LOX inh inactive, PLK1 PBD block inactive, KAT2A inh inactive and VDR inh inactive.
For CC(C)CCN1CCC(N2CCN(S(=O)(=O)Cc3ccc(F)cc3Cl)CC2)C1=O (stereo not drawn) the results were 12-LOX inh inactive.
For CNc1nc(N/N=C/c2ccc([N+](=O)[O-])cc2)nc(Nc2ccccc2)n1 the results were 12-LOX inh inactive, PLK1 PBD block 26.7µM, KAT2A inh inactive and VDR inh inconclusive.
Screening COc1ccc(C2C(C(=O)c3ccc(C)o3)=C(O)C(=O)N2Cc2cccnc2)cc1OC (stereo not drawn) returned 12-LOX inh 25µM, PLK1 PBD block inactive, KAT2A inh inactive and VDR inh inactive.
Screening O=C(COc1ccccc1)NN1C(=O)CSC1=S returned 12-LOX inh inactive, PLK1 PBD block inactive, KAT2A inh inactive and VDR inh inactive.
For CC[C@@]1(C(=O)OC)N[C@H](CN(C)C(=O)c2ccc(F)cc2)[C@@H]2C(=O)N(C)C(=O)[C@@H]21 the results were 12-LOX inh 8.9µM, PLK1 PBD block inactive, KAT2A inh inactive and VDR inh inactive.
`COc1ccc(NC(=O)CSc2nnc(NC(=O)c3ccccc3C(=O)O)s2)cc1` gave 12-LOX inh inconclusive, PLK1 PBD block 17µM, KAT2A inh inactive and VDR inh inactive.
O=C(NCc1ccccc1)c1ccc2nc(-c3ccccc3)c(-c3ccccc3)nc2c1 was read as 12-LOX inh inactive.
Screening Cc1ccc2c(c1)-c1[nH]c(=S)ncc1CS2 returned 12-LOX inh 31.6µM, PLK1 PBD block inconclusive, KAT2A inh inconclusive and VDR inh inconclusive.
Screening COc1ccc(NC(=S)Nc2ccc(OCc3ccccc3)cc2)c(OC)c1 returned 12-LOX inh 35µM, PLK1 PBD block inactive, KAT2A inh inactive and VDR inh inactive.
Cc1oc2cc(OCCN3CCN(CCO)CC3)ccc2c(=O)c1-c1ccc(Br)cc1 was read as 12-LOX inh 35.5µM.
COc1ccc(C2CC(=O)N3CN(C4CCCCC4)CSC3=C2C#N)cc1 (stereo not drawn) was read as 12-LOX inh inconclusive, KAT2A inh 25µM and VDR inh 45µM.
Screening O=S1(=O)N=C(SCc2ccccc2)N(Cc2ccccc2)c2ccccc21 returned 12-LOX inh inactive.
Cc1cccc(OCC(O)Cn2nnc(-c3cccnc3)n2)c1 (stereo not drawn) was read as 12-LOX inh inactive.
`CCOC(=O)c1c(-c2ccccc2)csc1NC(=O)COc1ccc2c(C)cc(=O)oc2c1` gave 12-LOX inh inactive, PLK1 PBD block 27µM, KAT2A inh inactive and VDR inh inactive.
`CN(C)C(=O)c1cc(C(=O)c2ccccc2C(F)(F)F)c[nH]1` gave 12-LOX inh inactive, PLK1 PBD block 27µM, KAT2A inh inactive and VDR inh inactive.
